Source: PubChem BioAssay (several laboratories)
AHR act – activates the human aryl hydrocarbon receptor; P35869; AHR-responsive luciferase reporter cells, luminescence; activation, % at 5 µM; 320,000 compounds, 2.5% hits; AID 2796; in the data active = activation above about 47%;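 also: 0% = vehicle wells and 100% = reference agonist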
HSF1 inh – HSF1 inhibition | NIH3T3-HGL HSE-luciferase, MG132-induced, luminescence 8 h; stronger effect = lower value | activity change, negative = inhibition, % at 7.5 µM (by protocol) | 300,000 compounds, 0.77% hits | AID 2098;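 active = more than half of replicate wells show activity change below -50%, luminescence cut by over half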;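 also: luciferase reports HSF-1 transcriptional activity via heat shock element; 0% = median of DMSO wells and -100% = zero luminescence signal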
NR0B1 inh – NR0B1 (DAX1) inhibition; HEK293 Gal4-DAX1 luciferase reporter, luminescence; inhibition, % at 6.75 µM; 340,000 compounds, 0.99% hits;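 active = inhibition above the mean over all tested compounds plus 3 SD, cut at about 4.2% in these data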;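 also: 0% = DAX1-transfected cells with DMSO and 100% = empty-vector control cells with DMSO; inhibition shows as a rise in luminescence from relieved DAX1 repression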
GAA850 FXN act – activators of GAA850 frataxin (FXN) promoter | HEK293 lucGAA850 FXN promoter luciferase reporter, 24 h; percent of 10 µM SAHA response | activation, % at 6 µM | 360,000 compounds, 0.56% hits | AID 540364;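 active = activation above the average of all compounds screened plus 3 SD, cutoff fixed separately per campaign, cut at about 7.5% in these data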;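 also: 0% = DMSO wells and 100% = 10 µM SAHA wells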
HSF1 activator – increases HSF-1 driven luciferase reporter signal; NIH3T3-HGL HSF-1 luciferase reporter, MG132, 8 h; 100% = twice DMSO control signal; activation, % at 9 µM; 300,000 compounds, 1.7% hits;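 active = mean replicate activation of at least 50% with a set share of replicates each reaching 50%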;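 also: 0% = median of the neutral control wells and 100% = twice that signal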
Numbers without * were called inactive; . = no result given. Most compounds without a hit are left out; they make up all but 5.4% or so of the library.

SMILES	AHR act	HSF1 inh	NR0B1 inh	GAA850 FXN act	HSF1 activator
Cc1cc(N2CCN(c3ccccc3)CC2)nc(-c2ccccc2O)n1	78*	1	-1	2	11
CC(C)(C)C(=O)Nc1cc2c3c(c1)CCC(=O)N3CCC2	5	-2	1	-1	-7
O=C(COc1ccc(Br)cc1)NCCNC(=O)c1ccncc1	4	3	0	-2	-3
CN(C)S(=O)(=O)c1ccc(N2CCCC2)c(C(=O)Nc2ccccc2F)c1	1	7	0	0	-10
O=C(COc1ccc(Cl)cc1)Nc1cccc(-c2ccc(N3CCOCC3)nn2)c1	0	32	-1	3	55*
Nc1ncnc2c1ncn2[C@@H]1O[C@H](CNC(=O)[C@@H]2C[C@H](F)CN2)[C@@H](O)[C@H]1O	.	.	-1	-2	.
COc1ccc(C(=O)NCCNc2nc3cc(C)c(C)cc3cc2C)cc1	63*	-8	0	4	-12
O=C(Nc1cccc(-n2cnnn2)c1)c1ccccc1Br	33	2	1	0	11
O=C(c1ccccn1)c1cc2ccccc2n1S(=O)(=O)c1ccccc1	14	19	-1	1	33
O=C(N/N=C/c1ccc(-c2ccccc2[N+](=O)[O-])o1)[C@H]1C[C@@H]1c1ccccc1	69*	25	0	0	41
CC1(C)CC(=O)C(CC(=O)c2ccccc2)=C(NN=C(N)N)C1	.	.	2	2	.
O=C(Nc1c(C(=O)N2CCOCC2)cnn1-c1ccccc1)c1ccc(F)cc1	-2	-2	1	0	-3
O=C(O)CNc1nc(-c2ccccc2)nc2c1oc1ccccc12	21	-13	2	1	-15
O=C(O)CCCNc1ccc([N+](=O)[O-])c(NCCCC(=O)O)n1	0	-7	.	-2	-23
Cc1ccccc1Cn1cc(S(=O)(=O)c2ccc(C(C)C)cc2)c(=O)c2cc3c(cc21)OCO3	1	57	1	1	78*
CC1=Nc2cc(C(=O)O)ccc2Sc2c(C)ccc(C)c21	1	110	1	0	101*
Cc1nc([N+](=O)[O-])c(Br)n1Cc1ccccc1	-1	49	2	-5	77*
COc1cc(Cl)c(C)cc1NC(=O)CSc1ccc(C)cc1	2	38	0	0	80*
CN1CCN(c2ccc(-c3ccc4ccccc4n3)cc2)CC1	.	-90*	-5	-15	-91
CCc1nn2c(=O)cc(COC(=O)c3ccc(SC)cc3OC)nc2s1	1	.	0	-2	.
CN(C)c1ccc(NC(=O)c2ccc3nc[nH]c3c2)cc1	2	5	0	4	2
CC(=O)c1c(C)[nH]c(C(=O)Nc2ccc3c(c2)OCCO3)c1C	54*	11	1	1	21
N#Cc1ccsc1NC(=O)COC(=O)c1cc(Br)ccc1O	6	19	6.0*	3	22
O=C1C=C(c2ccc(C(=O)O)cc2)C[C@@H](c2ccc3c(c2)OCO3)C1	14	.	2	2	.
CCN(C(=O)Cc1c(C(=O)O)[nH]c2ccccc12)c1cc(OC)ccc1OC	7	0	4.8*	-2	-9
SMILES	AHR act	HSF1 inh	NR0B1 inh	GAA850 FXN act	HSF1 activator
Cn1c(=O)c(C(=O)NNC(=O)c2ccc(Br)cc2)c(O)c2ccccc21	34	-15	4.5*	1	-9
COc1cc(NC(=O)c2ccc(F)cc2)c(OC)cc1NC(=O)CN1CCOCC1	33	-3	-1	2	-7
Cc1ccc(C)c2[nH]c(=O)c(CCNC(=O)C(C)(C)C)cc12	9	-86*	1	-1	-89
O=C(NCCc1ccccc1)c1ccc2c(c1)OCCCO2	-18	-83*	-4	-14	-86
CCOC(=O)N1CCN(C(=O)c2cccn3c(=O)c4cc(Br)ccc4nc23)CC1	58*	-4	1	0	-9
O=C(/C=C/c1ccco1)NC(=S)Nc1ccccc1N1CCOCC1	12	0	0	-1	5
O=C1c2ccccc2C(Nc2ccc3c(c2)OCCO3)N1Cc1ccc2c(c1)OCO2 (stereo not given)	5	-64*	0	-7	-69
Clc1ccc(OCc2nnc(-c3ccccc3Br)o2)c(Cl)c1	-2	36	0	5	61*
COc1cccc2c1nc(C)c1cc(C)oc12	62*	5	1	1	23
CC1CCCN(S(=O)(=O)c2coc(C(N)=O)c2)C1 (stereo not given)	0	-6	5.1*	-1	-1
N#Cc1c(N2CCCC2)ccc(Br)c1Cl	-1	-4	4	2	9
C=CCNC(=S)Nc1sc2c(c1C#N)CCCC2	12	-54*	0	2	-62
O=C(NN1C(=O)C2C3C=CC(C4CC34)C2C1=O)c1ccccc1Cl (stereo not given)	-1	-7	5.1*	4	8
O=C(/C=C/c1ccc(OC2CSC2)cc1)c1ccccc1	6	28	0	0	34
CC1CCCN(C(C(=O)Nc2ccc3c(c2)OCCO3)c2ccccc2)C1 (stereo not given)	1	14	0	-1	11
COc1ccccc1S(=O)Cc1ccc(C(=O)NC2CCCC2)o1 (stereo not given)	2	1	5.5*	1	0
CC1=NN(c2ccc(C)cc2C)C(=O)C1C(c1ccccc1)C1C(=O)N(c2ccc(C)cc2C)N=C1C (stereo not given)	1	48	1	-6	64*
c1csc(-c2noc(CN3CCOCC3)n2)c1	6	-4	4.7*	1	5
CC(=O)N1CCN(C(=S)NC(=O)c2ccc(S(=O)(=O)N3CCOCC3)cc2)CC1	2	1	4.7*	1	0
CCOC(=O)c1sc(Nc2ccccc2)nc1C	21	20	1	6	35
Cc1ccc(Nc2cc(-n3nc(C)cc3C)ncn2)c(C)c1	14	6	0	-1	22
O=C(Cc1ccccc1)Nc1nnc(-c2cccs2)s1	69*	14	2	4	23
O=C(N/N=C/c1ccncc1)c1ccc2c(c1)OCO2	26	-15	0	1	2
O=C(Nc1ccncc1)c1cc2ccccc2cc1O	37	232	2	1	261*
COc1ccccc1CC(=O)Nc1ccc2[nH]ncc2c1	5	-6	0	-2	-4
COC(=O)c1ccc2c(=O)n(-c3ccccc3F)c(=S)[nH]c2c1	7	8	0	0	19
O=C(C1CCN(S(=O)(=O)c2cc(Cl)ccc2Cl)CC1)N1CCCC1	1	4	1	4	14
